# Reference: ChEMBL document CHEMBL3433997, “St. Jude Leishmania screening dataset” (2016)
# Key:
# Type in all cases: functional
# [1] = target: Solute carrier family 2, facilitated glucose transporter member 1 (Homo sapiens) (UniProt P11166); assay: ST_JUDE_LEISH: Cytotoxicity at 2uM final concentration against transgenic Leishmania Mexicana promastigotes LmGLUT1 that are glucose transport deficient and complemented with the human glucose transporter GLUT1. Activity is measured by DNA content using SYBR green in vitro
# Sequence of Solute carrier family 2, facilitated glucose transporter member 1 (Homo sapiens) (P11166 whole entry): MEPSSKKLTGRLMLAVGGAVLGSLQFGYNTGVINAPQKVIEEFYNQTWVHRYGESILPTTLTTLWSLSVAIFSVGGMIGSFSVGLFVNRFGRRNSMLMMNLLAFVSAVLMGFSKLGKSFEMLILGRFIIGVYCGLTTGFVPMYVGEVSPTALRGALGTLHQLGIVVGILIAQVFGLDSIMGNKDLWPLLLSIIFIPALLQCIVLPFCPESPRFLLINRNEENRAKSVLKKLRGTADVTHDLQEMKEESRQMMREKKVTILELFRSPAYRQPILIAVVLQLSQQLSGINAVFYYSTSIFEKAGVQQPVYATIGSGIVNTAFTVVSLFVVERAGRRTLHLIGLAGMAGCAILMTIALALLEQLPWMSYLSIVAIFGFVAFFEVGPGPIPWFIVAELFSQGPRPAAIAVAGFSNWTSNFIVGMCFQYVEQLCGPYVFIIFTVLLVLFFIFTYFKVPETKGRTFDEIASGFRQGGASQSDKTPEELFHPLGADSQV
# [2] = target: Hexose transporter 1 (Plasmodium falciparum) (UniProt O97467); assay: ST_JUDE_LEISH: Cytotoxicity at 2uM final concentration against transgenic Leishmania Mexicana promastigotes LmPfHT that are glucose transport deficient and complemented with the Plasmodium falciparum hexose transporter. Activity is measured by DNA content using SYBR green in vitro
# [3] = target: Glucose transporter (Leishmania mexicana) (UniProt O61059); assay: ST_JUDE_LEISH: Cytotoxicity at 2uM final concentration against transgenic Leishmania Mexicana promastigotes LmGT2 that are glucose transport deficient and complemented with the L. Mexicana glucose transporter 2. Activity is measured by DNA content using SYBR green in vitro
Structure (SMILES),inhibition [1] [%],inhibition [2] [%],inhibition [3] [%]
CC1(C)NC(N)=NC(=N)N1OCCSc1ccccc1,2.9,3.7,3.37
CC(c1cccc(Nc2nccc(-c3c(-c4cccc(NC(=O)c5c(F)cccc5F)c4)nn4ccccc34)n2)c1)S(C)(=O)=O (stereo not given),3.25,2.14,-0.68
Fc1ccc2[nH]c3c(NCCN4CCCCC4)ncnc3c2c1,-3.47,-0.73,-1.11
CO/C(=C\C=C\c1cc2cc(Cl)c(Cl)cc2[nH]1)C(=O)NC1CC2CCC(C1)N2C (stereo not given),0.15,1.93,-1.99
Cc1ccc2[nH]c(-c3ccc(C=CC(=O)NC4CCN(Cc5ccccc5)CC4)cc3)nc2c1,2.64,3.29,5.84
FC(F)(F)c1ccc2[nH]c(-c3cccc(-c4cccc(CNCCc5ccncc5)c4)c3)nc2c1,4.96,4.69,5.06
CCOc1ccc(-c2nc(NC(=O)Cc3cccc(OC)c3)sc2C)cc1,5.17,7.92,-0.61
COc1cc(CNc2ncc(-c3ccsc3)c(-c3nccs3)n2)cc(OC)c1,1.79,1.49,-0.78
O=C(CCN1CCCCC1)Nc1ccc(Nc2nccc(NCC(O)c3ccccc3)n2)cc1 (stereo not given),-1.33,-1.09,-2.39
CC(C)NC(=N)NN=Cc1ccc(Cl)c(Cl)c1,5.7,2.99,0.07
CCCCCCCN1CC[C@@H](CCCc2ccnc3ccc(OCCC4CCNCC4)cc23)[C@@H](CC)C1,7.73,7.46,6.53
N=C(N)NN=CC(=O)Nc1ccc(C(F)(F)F)cc1,-0.81,-0.97,3.39
NC(=O)c1cccc(C(=O)Nc2cccc(-c3cccc(-c4nc5ccccc5[nH]4)c3)c2)c1,5.87,5.18,4.03
CCOC(=O)c1c(C)n(-c2ccccc2)c2ccc(OC(=O)c3ccc(S(=O)(=O)N(CC)CC)cc3)cc12,4.6,5.12,5.12
O=S(=O)(Nc1cc2c(cc1OCc1ccccc1)CCN(C1CCC1)CC2)c1ccc(-c2ccc(Cl)cc2)cc1,1.72,2.61,-1.11
CCCCCCNC(=O)C1Cc2c([nH]c3cc(Cl)ccc23)C2(CCN(CCC)CC2)N1 (stereo not given),3.28,2.13,2.32
Fc1ccc(C2N=C(SCCSC3=NC(c4ccc(F)cc4)C(c4ccc(F)cc4)N3)NC2c2ccc(F)cc2)cc1 (stereo not given),1.34,3.1,3.33
Cc1cccc2nc(-c3ccc(-c4ccc(CN5CCN(C6CCN(C)CC6)CC5)cc4)cc3)[nH]c12,1.22,1.31,-0.53
COc1cc2nc(NC3CCN(Cc4ccccc4)CC3)nc(N)c2cc1OC,3.62,2.22,13
CN(CCO)Cc1ccc(-c2ccc(NS(=O)(=O)c3cccc4cccnc34)cc2)cc1,75.1,81.8,80.8
COc1ccccc1N1CCN(C(C(=O)NCc2cccc(F)c2)c2ccc(C)cc2)CC1 (stereo not given),2.99,3.56,-1.92
CCNc1cc(C(=O)N[C@@H](Cc2ccccc2)[C@H](O)CNC2(Cc3cccc(Cl)c3)CCC2)cc(N2CCCCS2(=O)=O)c1,-0.69,0.65,2.93
N#Cc1cccc(NC(=O)c2ccc(S(=O)(=O)NCC3CCCN3CC3CCCCC3)cc2)c1 (stereo not given),2.47,4.27,1.88
COc1ccc2nccc([C@@H](O)CN3CCC(NC(=O)c4cc5c(F)cc(F)cc5[nH]4)CC3)c2c1,18.1,20.8,8.41

Structure (SMILES),inhibition [1] [%],inhibition [2] [%],inhibition [3] [%]
N#Cc1ccc(N/C(=N\c2ccc(-c3ccccc3)cc2)NCCc2c[nH]c3ccccc23)c(O)c1,9.42,8.49,8.99
CC(=O)Oc1cc(C(=O)Nc2ccc(Cl)cc2)cc2ccccc12,7.81,5.31,5.8
CCCC(C)N(Cc1ccc(C(C)(C)C)cc1)C(=O)c1ccc(OC)cc1 (stereo not given),9.4,10.6,7.03
COc1ccc(N2CCN(CCCOc3ccc(NC(=O)c4cc(Cl)cc(Cl)c4)cc3)CC2)c(OC)c1,6.5,5.97,6.22
COc1ccccc1C1CCN(C2CCC(NC(=O)/C=C/c3ccc(F)c(F)c3)CC2)CC1 (stereo not given),-3.94,-1.53,-2.36
CC(C)CN1C(=O)c2ccc(C(=O)Nc3nccs3)cc2C1=O,1.07,1.52,3.65
CC(CN1CCN(C)CC1)C(=O)Nc1ccc(-c2cccc(-c3nc4cc(C(F)(F)F)ccc4[nH]3)c2)cc1 (stereo not given),-0.51,0.32,-2.84
O=C(c1cccs1)N(Cc1cccc(-c2ccc(CNCCc3ccccc3)cc2)c1)C1CCN(Cc2ccccc2)CC1,9.9,7.55,9.34
CCN(CC)CCN(Cc1ccc(-c2ccc(C(F)(F)F)cc2)cc1)C(=O)Cn1c(CCc2cc(F)cc(F)c2F)nc(=O)c2ccccc21,2.05,0.76,-0.7
CNCc1ccc2nc(-c3coc(Cc4cc(Cl)ccc4OCC(C)C)n3)[nH]c2c1,6.56,4.9,3.77
CN(C)CCNC(=O)c1ccc(-c2cnc3ccc(NCc4ccc(Cl)c(Cl)c4)nn23)cc1,-1.43,-1.29,11.1
Cc1cc(N(C)C)nc(Nc2ccc(NC(=O)COc3ccccc3)cc2)n1,2.72,7.92,-2.15
COc1cccc2cc(C(=O)N[C@@H](CC(C)C)C(=O)N[C@H](/C=N/NC(=O)N3CCN(C)CC3)CCc3ccccc3)oc12,9.32,11.9,8.39
CCc1cn2c3c(cc(C(=O)N[C@@H](Cc4ccccc4)[C@H](O)CNC4CCCCC4)cc13)N(C)S(=O)(=O)C2,2.09,2.23,2.69
O=C(Nc1nc(-c2ccccn2)cc2ccccc12)c1cccc(Cl)c1,10.1,9.58,8.17
COc1ccc2c(NCCc3ccccc3)cc(-c3ccccc3)nc2c1,9.93,10.8,4.05
CN(C)CCCNc1ccnc2cc(Cl)ccc12,1.15,0.62,-1.76
CC(CN(C)C)C(=O)Nc1cccc(-c2ccc(-c3nc4cc(C(F)(F)F)ccc4[nH]3)cc2)c1 (stereo not given),11,9.17,4.86
COc1c(C)[nH]c(C)c(-c2ccc(Oc3cccc(C(F)(F)F)c3)cc2)c1=O,10.2,10.6,4.46
NC1CCCN(Cc2cccc(-c3cccc(-c4nc5ccccc5[nH]4)c3)c2)C1 (stereo not given),8.27,6.48,5.75
COc1cc(NC(=O)c2sc(-c3ccc(Cl)cc3)cc2NC(=O)N2CCCC2)ccc1OCCN1CCCC1,2.35,3.29,1.4
COc1ccc(-c2ccc(NC(=O)c3ccc(Cl)cc3)cc2)cc1CN(C)CCN(C)C,9.47,4.95,2.75
COc1cc(Nc2nccc(N3CCC(NC(=O)c4cccc(C#N)c4)C3)n2)cc(OC)c1OC (stereo not given),1.3,1.35,0.79
O=C(Nc1cccc(-c2nn3ncccc3c2-c2ccnc(Nc3ccccc3)n2)c1)c1c(F)cccc1F,3.26,11,2.04

Structure (SMILES),inhibition [1] [%],inhibition [2] [%],inhibition [3] [%]
O=[N+]([O-])c1ccc(-c2nc3cc(C4=NC5CCCCC5N4)ccc3[nH]2)cc1 (stereo not given),-0.03,-0.65,-4.46
Clc1ncnc2scc(-c3ccc(Br)cc3)c12,7.74,6.35,3.52
Cc1cccc2nc(-c3ccc(-c4ccc(CN5CCC(C(N)=O)CC5)cc4)s3)[nH]c12,10.9,9.37,8.95
O=C(Nc1ccc(C(F)(F)F)cc1)NC1CCN(c2ccnc3cc(Cl)ccc23)C1 (stereo not given),3.59,3.27,0.73
CN(C)CCn1c(N)c(-c2nc3ccccc3s2)c2nc(C#N)c(C#N)nc21,2.02,1.76,3.11
COc1cc2c(C3CCN(CC4CCN(C(=O)/C=C/c5ccc(Cl)c(Cl)c5)CC4)CC3)c[nH]c2cn1,2.4,-0.95,-0.88
CCCNCc1ccc(-c2ccc(CN(CCOC)C(=O)c3ccccc3)cc2)nc1,1.21,0.61,1.11
Cc1nc(-c2ccc(-c3ccc(C(=O)Nc4ccc(-n5ccnc5)c(N5CCN(C)CC5)c4)cc3)c(C)c2)no1,2.82,2.86,0.79
CCCN(CC1CC1)c1nc(C)nc2c(-c3ccccc3)cc(C)cc12,12.7,16.2,10.1
O=C(C1CCN(c2nnnn2-c2ccccc2)CC1)N1CCc2ccccc2C1,13,15.6,14.1
COc1ccccc1C(=O)C1CCCN(C(=O)c2ccccc2C(F)(F)F)C1 (stereo not given),-0.79,-0.77,9.65
CCOCc1cn(CC(=O)c2ccc(-c3ccccc3)cc2)c(C)nc1=N,-1.07,-0.82,-0.84
O=[N+]([O-])c1cccc(Nc2nccc(-c3cnn4ncccc34)n2)c1,83,85.4,79.9
CC(Nc1ncc(-c2ccsc2)c(-c2nccs2)n1)c1ccc2c(c1)OCCO2 (stereo not given),5.89,5.47,7.42
NC(CC1CC(=O)N1CC(=O)O)C(=O)O (stereo not given),8.57,7.82,8.53
CC(=O)Nc1cccc(CN(Cc2ccc(-c3ccc(CNCc4cccnc4)cn3)cc2)C(=O)Cc2cccnc2)c1,14.6,10.7,14
COc1cccc(-c2ccc3c(-c4cccc(S(C)(=O)=O)c4)cnc(N)c3c2)c1,8.21,5.42,2.21
CN(C)CCCNCCS(=O)(=O)c1cccc(Nc2ccc(-c3cccc(N(C)C)c3)cn2)c1,1.72,1.88,1.78
O=C(Cn1c(CCc2cccc(F)c2F)nc(=O)c2cccnc21)N(Cc1ccc(-c2ccc(C(F)(F)F)cc2)cc1)C1CCN(C2CCSCC2)CC1,3.24,4.36,0.42
O=C(Nc1cc(Cl)cc(Cl)c1)c1cc(Cl)c(=O)n(Cc2ccc(Cl)cc2)c1,3,5.94,-0.15
O=C(/C=C/c1ccc(Cl)c(Cl)c1)NCCCCCN1CCCC(CCCNC(=O)Nc2ccc(C(F)(F)F)cc2)C1 (stereo not given),11.3,9.28,5.82
CCCCCCn1ccc2c3c(N)nc(N)nc3ccc21,104,101,102
